ClpP mod = qHTS Assay for Activators of ClpP. AID 651965, 2013. Potency, µM (series often up to 57.5 µM), for the others: at the top dose activity change, negative = active. purified B. subtilis ClpP, FRET peptide cleavage, 20 min. ATP-dependent Clp protease proteolytic subunit (Bacillus subtilis (strain 168)), P80244. actives 1.9% (n = 340,000); active = well fitted falling curve with a large enough effect; inconclusive = small, poorly fitted or top-dose-only effect; inactive = no such curve, though single readings can be large or run the other way; also: the source files actives as falling curves though it sought activators and does not explain the sign; nearly all actives have a fitted effect of over 65% in size
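ClpP 10 microg/mL final, pH 8 Tris/KCl buffer with BSA, glycerol, Tween-20; compound pinned in; FRET-FV substrate; RT 20 min; Ex320/Em430; ΔFRET vs ADEP 5.8 microM, DMSO, no enzyme.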
Rango complex inh = prevents formation of the Rango-importin beta complex. Q14974. actives 0.031% (n = 340,000). Rango CFP/YFP FRET sensor + importin beta, 45 min. Potency, µM (highest dose often 92.2 µM), inactives show top-dose inhibition of complex formation;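 also: 0% = DMSO wells and 100% = buffer wells lacking importin beta; nearly all actives have a fitted effect of over 15% in size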
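FRET biosensor (snurportin 1 IBB flanked by EYFP and cerulean), 50 nM, with compound 5 min, then 0.125 microM importin beta in PBS, 1 mM DTT, 0.02% Tween-20, 0.1% BSA. CFP/YFP ratio read after 45 min at room temperature; pre-read flags interference.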
PTAP TSG101 blk = blocks PTAP/TSG101 interaction to inhibit HIV-1 budding | Q99816 | Fluorescence polarization, FITC-PTAP peptide / Tsg101 binding | Potency, µM (titrated, usually from 115 µM), for inactives: at the top dose activity change, negative = inhibition, actives largely listed as inhibitors | 340,000 tested, under 10 active; active = well fitted inhibition curve with a large enough effect in the main read-out, with a control signal flat, not every such curve was filed as active; inconclusive = small, poorly fitted or top-dose-only effect, or effect the other way, or a change in a side signal; inactive = no such curve, though single readings can be large or run the other way; also: % of control where 0% means no effect
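Tsg101 binding domain (10 uM final) was mixed with compound and a FITC-labeled PTAP peptide (50 nM final) in HEPES pH 7.5 buffer with NaCl, Tween 20, EDTA and TCEP; fluorescence polarization was read after 20 min at r.t.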
TDP1 inh = TDP1 (human) enzyme inhibition. Q9NUW8. recombinant TDP1, AlphaScreen DNA substrate cleavage. Potency, µM (titrated, usually from 130 µM), inactives show at the top dose activity change, negative = inhibition, hits mostly inhibitors. actives 0.28% (n = 350,000); active = well fitted curve in the direction sought with a large enough effect; inconclusive = small, poorly fitted or top-dose-only effect, or another doubt; inactive = no such curve, though single readings can be large; an effect the other way counts as inactive or inconclusive; also: % is scaled to controls: 0 for no effect and ±100 for the full control effect; nearly all actives have a fitted effect of over 40% in size
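Signal: AlphaScreen proximity between streptavidin donor and anti-FITC acceptor beads on intact substrate. Reaction: Tdp1 1 nM, substrate 15 nM final, 5 min RT after 15 min compound preincubation.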
Rango dissoc inh = inhibition of RanGTP-driven Rango-importin beta dissociation | AID 540253 | Biochemical FRET Rango-importin beta, RanGTP-induced dissociation | Potency, µM (highest dose often 46.1 µM), inactives show top-dose activity change, negative = inhibition | actives 0.071% (n = 340,000) | O95149+P62826; also: % of control where 0% means no effect; nearly all actives have a fitted effect of over 45% in size
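Two FRET readings bracket the reaction: one 5 min after compound meets Rango–importin beta, another 45 min after RanGTP-RCC1 (0.6 uM Ran, 0.2 uM RCC1, 2 mM GTP) is added. Only the second defines inhibition.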
12-LOX inh = ALOX12 (human) lipoxygenase inhibition; Potency, µM (top dose mostly 108 µM), inactives show at the top dose activity change, negative = inhibition, hits mostly inhibitors; actives 1.1% (n = 580,000); purified 12hLO, xylenol orange hydroperoxide absorbance; P18054; active = well fitted curve in the direction sought with a large enough effect; inconclusive = small, poorly fitted or top-dose-only effect, or another doubt; inactive = no such curve, though single readings can be large; an effect the other way counts as inactive or inconclusive; also: % is scaled to controls: 0 for no effect and ±100 for the full control effect
Target sequence (P18054 whole entry, looked up): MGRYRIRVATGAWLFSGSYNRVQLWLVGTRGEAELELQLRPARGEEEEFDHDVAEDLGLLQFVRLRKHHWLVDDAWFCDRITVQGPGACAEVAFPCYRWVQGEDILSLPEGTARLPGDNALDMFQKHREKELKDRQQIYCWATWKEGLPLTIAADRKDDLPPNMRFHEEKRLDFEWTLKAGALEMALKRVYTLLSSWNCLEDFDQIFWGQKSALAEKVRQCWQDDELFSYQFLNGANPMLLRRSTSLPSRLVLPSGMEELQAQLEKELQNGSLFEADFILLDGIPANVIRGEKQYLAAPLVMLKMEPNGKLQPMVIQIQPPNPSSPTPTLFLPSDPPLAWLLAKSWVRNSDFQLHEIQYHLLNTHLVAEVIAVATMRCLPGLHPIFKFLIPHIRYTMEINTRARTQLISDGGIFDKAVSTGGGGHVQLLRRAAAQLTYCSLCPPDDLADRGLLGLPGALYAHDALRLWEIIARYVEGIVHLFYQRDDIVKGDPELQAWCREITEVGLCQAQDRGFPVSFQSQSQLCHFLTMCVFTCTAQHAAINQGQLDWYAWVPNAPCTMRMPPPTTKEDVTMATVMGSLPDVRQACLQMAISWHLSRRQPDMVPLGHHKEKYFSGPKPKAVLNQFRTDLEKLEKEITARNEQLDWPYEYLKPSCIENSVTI
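Hydroperoxide product was detected by ferrous iron/xylenol orange as the 573 to 405 nm absorbance ratio. Arachidonic acid at 40 uM (final) was turned over for 30 min at room temperature by 150 nM human 12hLO, pH 7.0 Hepes buffer, after 15 min compound preincubation.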
* marks the source's active call; other numbers are inactive results; ? = inconclusive; · = no result shown; ! = a repeat was not active; [ ] = dose if it differs, or a comment. A selection: hits, their analogues and other compounds. The true share with any hit is near 2.4%. Unless noted, calls follow the shape of the full dose curve. Potency is read from the fitted curve at half-maximal effect.

SMILES	ClpP mod	Rango complex inh	PTAP TSG101 blk	TDP1 inh	Rango dissoc inh	12-LOX inh
CCC(=O)NCCC12CC3CC(CC(C3)C1)C2	·	·	·	·	·	-8%
COc1cccc(CNC(=O)c2cccc(OC)c2)c1	·	·	·	·	·	21%
CN(C)c1ccc(C(=O)Nc2nc3c(s2)CCCC3)cc1	-28%	-2%	1%	11%	11%	?
CC(=O)Nc1ccc(Nc2nc(-c3sc(C)nc3C)cs2)cc1	-2%	1%	-2%	8%	-14%	16µM*!
CC(=O)N1CCN(C(=O)c2ccc(S(=O)(=O)Nc3ccccc3Cl)cc2)CC1	·	-3%	-5%	·	7%	0%
COc1cccc(NC(=O)C2C3CC4OC(=O)C2C4C3)c1 (stereo not drawn)	-1%	-1%	-2%	1%	1%	0%
COC(=O)c1ccc(C2C(C#N)=C(N)Oc3cc(N)ccc32)cc1 (stereo not drawn)	·	?	-5%	·	?	?
CCOC(=O)c1[nH]c2ccc(OCC)cc2c1NC(=O)CN1CCCC(C)C1 (stereo not drawn)	14µM*	1%	-6%	6%	-6%	36%
CCOCCCNC(=O)c1ccc2c(c1)NC(=O)C(CS(=O)(=O)Cc1ccc(F)cc1Cl)N2 (stereo not drawn)	7.1µM*	·	·	5%	·	0%
Cc1ccc(-c2nc(-c3ccccc3)no2)c(Cl)c1	-9%	1%	-2%	56µM*	6%	-6%
CC1=NOC(=O)/C1=C\c1ccc(-c2ccc(Cl)cc2Cl)o1	0%	0%	-2%	-3%	24%	16µM*
COc1ccc(C2Nc3ccccc3C(=O)N2c2ccccc2)cc1CSc1ccccn1 (stereo not drawn)	32µM*	1%	1%	0%	-2%	3%
COC(=O)c1ccc(COc2ccc3c(C)c(C)c(=O)oc3c2)o1	2.8µM*	1%	0%	-2%	1%	-1%
COc1cc2c(cc1OC)-c1cc(NC3CCCC3)nc(=O)n1CC2	32µM*	-3%	-2%	7%	-13%	-3%
COc1ccc(NC(=S)NC(=O)/C=C/c2cccs2)cc1	·	-1%	-1%	5%	-2%	-23%
O=C(COc1ccc(-n2cnnn2)cc1)Nc1ccccc1Oc1ccccc1	·	·	·	·	·	0%
CCSc1oc(-c2ccc(F)cc2)nc1S(=O)(=O)c1ccc(C)cc1	?	·	·	-3%	·	40µM*!
CC(C)c1ccc(-c2nnn(CCC(=O)Nc3sc4c(c3C#N)CCCC4)n2)cc1	·	·	·	·	·	-3%
Cc1onc(-c2ccccc2)c1C(=O)NC(=S)NNC(=O)c1cc(-c2ccc(F)cc2)n[nH]1	·	0%	-2%	-12%	2%	45µM*
COc1ccc(OCCSC2=NCC(C)(C)CN2)cc1	·	·	·	·	·	35µM*
O=C(NCc1ccccc1OC(F)F)c1ccccc1C(F)(F)F	·	·	·	·	·	5%
O=C(NCCc1cccs1)c1ccc(Cn2c(SCc3ccc(F)cc3)nc3cccnc32)cc1	25µM*	·	·	7%	·	-6%
Cc1ccc(S(=O)(=O)Nc2ccc(C)n(CC(=O)NCc3ccc(F)cc3)c2=O)cc1	·	·	·	·	·	2%
C=C(C)Cn1c(CCNC(=O)CC)nc2ccccc21	32µM*	-4%	-6%	-4%[56.1 µM]	1%	7%
O=C(NNC(=S)NC(=O)c1cccc([N+](=O)[O-])c1)c1ccc(Br)cc1	·	1%	-5%	·	?	40µM*
Cc1nnc(N2C(=O)C(O)=C(C(=O)c3ccco3)C2c2cccc([N+](=O)[O-])c2)s1 (stereo not drawn)	0%	4%	·	4%	0%	?
CCC(=O)NC(=S)Nc1cccc(C(=O)N(CC)CC)c1	·	·	·	·	·	2%
Cc1cc2cc(CNC(=S)NCc3ccccc3)ccc2n1C	·	-1%	-1%	7%	-19%	40µM*
O=C1C2C3C=CC(C2C(=O)N1c1nccs1)C1C(=O)N(c2nccs2)C(=O)C31 (stereo not drawn)	·	-2%	-1%	·	18%	-2%

Screening data deposited in PubChem by National Center for Advancing Translational Sciences (NCATS).
